Data on three molecules can be found in the supplement of paper PMC8728848.

Holding throughout (experiment): glycan array binding signal (z-score within array); higher = stronger binding
Details in all cases: glycan notation: IUPAC condensed, linker removed

The target of test [1] is Fuc(a1-2)Gal6S(b1-4)Glc6S. A digest of the protocol: (§1)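 The Consortium for Functional Glycomics database supplied 3228 glycan arrays, of which those lacking an available protein sequence were dropped. The binding signal, a within-array Z-score, was averaged across arrays of the same protein sequence and across linkers. Negative scores can be read as non-binding.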
The next test concerns the target Fuc(a1-2)[Gal(a1-3)]Gal. A digest of the protocol:
as §1

Test [2] deals with Fuc(a1-3)[Gal(b1-4)]GlcNAc. A digest of the protocol:
as §1

The target in test [3] is Gal(a1-3)Gal(b1-3)[Fuc(a1-4)]GlcNAc(b1-2)Man(a1-3)[Gal(a1-3)Gal(b1-3)[Fuc(a1-4)]GlcNAc(b1-2)Man(a1-6)]Man(b1-4)GlcNAc(b1-4)GlcNAc. A digest of the protocol:
as §1

Test [4] deals with Gal(a1-3)Gal(b1-4)[Fuc(a1-3)]GlcNAc(b1-2)Man(a1-3)[Gal(a1-3)Gal(b1-4)[Fuc(a1-3)]GlcNAc(b1-2)Man(a1-6)]Man(b1-4)GlcNAc(b1-4)GlcNAc. A digest of the protocol:
as §1

Test [5] addresses Gal(b1-3)GlcNAc(a1-6)Gal(b1-4)GlcNAc. A digest of the protocol: as §1
Test [6] concerns the target Gal(b1-3)[Fuc(a1-4)]GlcNAc(b1-3)Gal(b1-3)[Fuc(a1-4)]GlcNAc. A digest of the protocol: as §1
The target in test [7] is Gal(b1-4)GalNAc(b1-3)[Fuc(a1-2)]Gal(b1-4)GlcNAc. A digest of the protocol: as §1
For a further test, the target named is Gal(b1-4)GlcNAc. A digest of the protocol: as §1
The target in test [8] is Gal(b1-4)GlcNAc(b1-2)Man(a1-3)Man(b1-4)GlcNAc(b1-4)GlcNAc. A digest of the protocol:
as §1

For test [9], the target named is Gal(b1-4)GlcNAc(b1-2)[Gal(b1-4)GlcNAc(b1-4)]Man(a1-3)[Gal(b1-4)GlcNAc(b1-2)Man(a1-6)]Man(b1-4)GlcNAc(b1-4)GlcNAc. A digest of the protocol:
as §1

Another test concerns the target GlcA(b1-3)GlcNAc. A digest of the protocol: as §1
Test [10] has as its target GlcNAc(a1-4)Gal(b1-4)GlcNAc(b1-3)Gal(b1-4)[Fuc(a1-3)]GlcNAc(b1-3)Gal(b1-4)[Fuc(a1-3)]GlcNAc. A digest of the protocol: as §1
Test [11] has as its target Man(a1-2)Man(a1-2)Man(a1-3)Man. A digest of the protocol:
as §1

The target in test [12] is Man(a1-2)Man(a1-6)[Man(a1-3)]Man(a1-6)[Man(a1-2)Man(a1-2)Man(a1-3)]Man(b1-4)GlcNAc(b1-4)GlcNAc. A digest of the protocol: as §1
Test [13] has as its target Man(a1-3)[Man(a1-6)]Man(a1-6)[Man(a1-3)]Man(b1-4)GlcNAc(b1-4)GlcNAc. A digest of the protocol: as §1
Test [14] deals with Neu5Ac(a2-3)Gal(b1-4)[Fuc(a1-3)]GlcNAc(b1-3)GalNAc. A digest of the protocol: as §1
Test [15] addresses Neu5Ac(a2-3)Gal6S(b1-4)GlcNAc. A digest of the protocol:
as §1

Test [16] deals with Neu5Ac(a2-3)Gal6S(b1-4)[Fuc(a1-3)]GlcNAc. A digest of the protocol:
as §1

Test [17] addresses Neu5Ac(a2-3)[GalNAc(b1-4)]Gal(b1-4)Glc. A digest of the protocol:
as §1

A further test deals with Neu5Ac(a2-6)Gal. A digest of the protocol:
as §1

In test [18] the target is Neu5Ac(a2-6)Gal(b1-4)GlcNAc(b1-3)Gal(b1-4)GlcNAc. A digest of the protocol: as §1
Test [19] concerns the target Neu5Ac(a2-6)Gal(b1-4)GlcNAc(b1-3)Gal(b1-4)[Fuc(a1-3)]GlcNAc(b1-3)Gal(b1-4)[Fuc(a1-3)]GlcNAc. A digest of the protocol: as §1
The target in test [20] is Neu5Ac(a2-6)GlcNAc(b1-4)GlcNAc. A digest of the protocol: as §1
The target in test [21] is Neu5Ac(a2-8)Neu5Ac(a2-3)Gal(b1-4)Glc. A digest of the protocol:
as §1

Test [22] deals with Neu5Ac9Ac(a2-3)Gal(b1-4)GlcNAc. A digest of the protocol:
as §1

Test [23] addresses Fuc(a1-2)Gal(b1-4)[Fuc(a1-3)]GlcNAc(b1-3)Gal(b1-4)[Fuc(a1-3)]GlcNAc(b1-3)Gal(b1-4)[Fuc(a1-3)]GlcNAc. A digest of the protocol: as §1
The next test deals with Gal(a1-3)Gal. A digest of the protocol:
as §1

Test [24] has as its target Gal(b1-3)GlcNAc(b1-3)Gal(b1-4)GlcNAc. A digest of the protocol:
as §1

The next test has as its target Gal3S(b1-3)GlcNAc. A digest of the protocol:
as §1

The target of another test is Gal6S(b1-4)GlcNAc. A digest of the protocol: as §1
The target of another test is Glc(a1-4)Glc. A digest of the protocol:
as §1

For another test, the target named is Glc(a1-6)Glc(a1-6)Glc. A digest of the protocol:
as §1

A further test has as its target Glc(b1-4)Glc. A digest of the protocol:
as §1

Test [25] concerns the target GlcNAc(b1-4)GlcNAc(b1-4)GlcNAc. A digest of the protocol: as §1
In test [26] the target is Man(a1-2)Man(a1-2)Man(a1-6)[Man(a1-3)]Man. A digest of the protocol: as §1
For another test, the target named is Neu5Ac(a2-3)Gal. A digest of the protocol:
as §1

Test [27] has as its target Neu5Ac(a2-3)[Neu5Ac(a2-6)]GalNAc. A digest of the protocol: as §1
Test [28] addresses Neu5Ac(a2-8)Neu5Ac(a2-8)Neu5Ac(a2-8)Neu5Ac(a2-3)[GalNAc(b1-4)]Gal(b1-4)Glc. A digest of the protocol: as §1
Test [29] deals with Neu5Ac(b2-6)Gal(b1-4)GlcNAc. A digest of the protocol: as §1
For test [30], the target named is Neu5Gc(a2-6)Gal(b1-4)GlcNAc. A digest of the protocol: as §1
In the next test the target is Fuc(a1-2)GlcNAc. A digest of the protocol:
as §1

Test [31] concerns the target Fuc(a1-2)[GalNAc(a1-3)]Gal(b1-4)Glc. A digest of the protocol: as §1
The target in test [32] is Gal(a1-3)[Gal(a1-4)]Gal(b1-4)GlcNAc. A digest of the protocol:
as §1

The target of test [33] is Gal(b1-3)[Neu5Ac(b2-6)]GalNAc. A digest of the protocol: as §1
Test [34] deals with Gal(b1-4)GlcNAc(b1-2)Man(a1-3)[Gal(b1-4)GlcNAc(b1-2)Man(a1-6)]Man(b1-4)GlcNAc(b1-4)GlcNAc. A digest of the protocol: as §1
Test [35] addresses Gal(b1-4)GlcNAc(b1-3)Gal(b1-4)GlcNAc(b1-3)Gal(b1-4)GlcNAc. A digest of the protocol: as §1
Test [36] has as its target Gal(b1-4)GlcNAc(b1-3)GalNAc. A digest of the protocol: as §1
Test [37] deals with Gal(b1-4)GlcNAc(b1-3)[Gal(b1-4)GlcNAc(b1-6)]GalNAc. A digest of the protocol: as §1
Test [38] concerns the target Gal(b1-4)GlcNAc(b1-6)[Gal(b1-3)]GalNAc. A digest of the protocol:
as §1

The next test concerns the target GalNAc(a1-3)GalNAc. A digest of the protocol: as §1
For test [39], the target named is GalNAc(b1-3)Gal(a1-4)Gal(b1-4)GlcNAc. A digest of the protocol: as §1
In the next test the target is Glc(b1-6)Glc. A digest of the protocol: as §1
The target of test [40] is GlcNAc(b1-3)Gal(b1-4)GlcNAc. A digest of the protocol: as §1
Test [41] addresses GlcNAc(b1-4)GlcNAc(b1-4)GlcNAc(b1-4)GlcNAc(b1-4)GlcNAc(b1-4)GlcNAc. A digest of the protocol:
as §1

Another test addresses GlcNAc(b1-6)GalNAc. A digest of the protocol: as §1
Test [42] has as its target Neu5Ac(a2-3)Gal(b1-4)GlcNAc(b1-3)Gal(b1-4)GlcNAc. A digest of the protocol: as §1
The target in test [43] is Neu5Ac(a2-3)Gal(b1-4)[Fuc(a1-3)]GlcNAc6S. A digest of the protocol: as §1
For a further test, the target named is Neu5Ac(a2-3)GalNAc. A digest of the protocol: as §1
The target of test [44] is Neu5Ac(a2-3)GalNAc(b1-4)GlcNAc. A digest of the protocol:
as §1

Test [45] deals with Neu5Ac(a2-8)Neu5Ac(a2-8)Neu5Ac(a2-3)[GalNAc(b1-4)]Gal(b1-4)Glc. A digest of the protocol: as §1
A further test addresses Neu5Gc(a2-3)Gal(b1-4)Glc. A digest of the protocol: as §1
The next test concerns the target Neu5Gc(a2-6)GalNAc. A digest of the protocol: as §1

The entries come from a sample that favours the strongest signals as a whole.

B1: PEB4 (Campylobacter jejuni), A1VYV6 (protein)
chain: MKKFSLVAAALIAGVALNVNAATVATVNGKSISDAEVSEFFAPMLRGQDFKTLPDNQKKALIQQYIMQDLILQDAKKQNLEKDPLYTKELDRAKDAILVNVYQEKILNTIKIDAAKVKAFYDQNKDKYVKPARVQAKHILVATEKEAKDIINELKGLKGKELDAKFSELAKEKSIDPGSKNQGGELGWFDQSTMVKPFTDAAFALKNGTITTTPVKTNFGYHVILKENSQAKGQIKFDEVKQGIENGLKFEEFKKVINQKGQDLLNSAKVEYK
For B1, the “glycan array binding signal (z-score)” value in test [1] was 0.571; with Fuc(a1-2)[Gal(a1-3)]Gal, -0.517; in [2], -0.387; in test [3], 3.83; in test [4] it was 2.12; in [5], 2.54. Besides, the “glycan array binding signal (z-score)” value in [6] was 2.99; in test [7], -0.25; in the test with Gal(b1-4)GlcNAc, -0.852; in test [8], -0.258; in test [9], 2.58; in the test with GlcA(b1-3)GlcNAc, 0.752. Besides, the “glycan array binding signal (z-score)” value is 4.35 in test [10]; 2.37 in test [11]; 0.969 in test [12]; -0.553 in test [13]; 5.24 in test [14]; 1.6 in test [15]. The “glycan array binding signal (z-score)” value in test [16] was 2.8; in [17], -1.19; with Neu5Ac(a2-6)Gal it was 0.075; in test [18], -0.672; in test [19], -0.544; in test [20], -0.701. Moreover, the results for the “glycan array binding signal (z-score)” value in test [21] and in test [22] were -0.705 and -1.05, respectively.

B2: FaeGab (Escherichia coli) (protein)
chain: WMTGDFNGSVDIGGSITADDYRQKWEWKVGTGLNGFGNVLNDLTNGGTKLTITVTGNKPILLGRTKEAFATPVSGGVDGIPQIAFTDYEGASVKLRNTDGETNKGLAYFVLPMKNAEGTKVGSVKVNASYAGVFGKGGVTSADGELFSLFADGLRAIFYGGLTTTVSGAALTSGSAAAARTELFGSLSRNDILGQIQRVNANITSLVDVAGSYREDMEYTDGTVVSAAYALGIANGQTIEATFNQAVTTSTQWSAPLNVAITYY
Consider B2, for which the “glycan array binding signal (z-score)” value in test [23] was -0.302; with Gal(a1-3)Gal it was 0.089; in test [24], -0.347; with Gal3S(b1-3)GlcNAc it was -0.012; with Gal6S(b1-4)GlcNAc, -0.201; with Glc(a1-4)Glc, 8.87. The “glycan array binding signal (z-score)” value with Glc(a1-6)Glc(a1-6)Glc was 10.2; with Glc(b1-4)Glc, 4.4; in test [25], 0.132; in test [26] it was 1.91; with Neu5Ac(a2-3)Gal, -0.477; in test [27], -0.489. Moreover, the “glycan array binding signal (z-score)” value was -0.433 in [19], -0.352 in test [28], -0.473 in [29] and -0.5 in [30].

B3: RSVL (Crotalus atrox), P21963 (protein)
chain: NNCPLDWLPMNGLCYKIFNQLKTWEDAEMFCRKYKPGCHLASFHRYGESLEIAEYISDYHKGQENVWIGLRDKKKDFSWEWTDRSCTDYLTWDKNQPDHYQNKEFCVELVSLTGYRLWNDQVCESKDAFLCQCKF
In the case of B3, the “glycan array binding signal (z-score)” value in the test with Fuc(a1-2)GlcNAc was -0.364; in test [31] it was 1.84; in test [32], 5.83; in [33], 0.952; with Gal(b1-4)GlcNAc, 0.686; in test [34] it was 1.49. Moreover, the “glycan array binding signal (z-score)” value in [35] is -0.23; in test [36], -0.171; in test [37], 5.41; in test [38] it was 5.05; with GalNAc(a1-3)GalNAc it was 4.76; in test [39], 0.559. For the same molecule, the “glycan array binding signal (z-score)” value was -0.364 with Glc(b1-6)Glc; -0.369 in [40]; -0.369 in test [41]; 1.02 in the test with GlcNAc(b1-6)GalNAc; -0.367 in [11]; -0.365 in [42]. Further, the “glycan array binding signal (z-score)” value was -0.345 in test [43]; -0.367 in the test with Neu5Ac(a2-3)GalNAc; -0.342 in test [44]; -0.362 in [45]; -0.365 with Neu5Gc(a2-3)Gal(b1-4)Glc; -0.366 in the test with Neu5Gc(a2-6)GalNAc.
